This is a sample that favours compounds with a hit; in the whole collection about 7.4% have one here.
Luc counter – blocks Kinase-Glo luciferase, a counter-screen artifact; Q27757; Kinase-Glo luciferase, ATP luminescence, 8 min; Potency, µM (series often up to 38.3 µM), hits mostly inhibitors; 200,000 compounds, 0.28% hits; AID 1379; further: nearly all actives have a fitted effect of over 60% in size
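Substrate mix (final 50 mM imidazole pH 7.2, 50 mM KCl, 7 mM MgCl2, 10 uM ATP, 0.01% Tween 20, 0.05% BSA) plus pin-tool compound, then Kinase-Glo detection mix; 8 min ambient, luminescence read.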
NPC1 prom act – activators of NPC1 promoter; 320,000 compounds, 2.4% hits; Potency, µM (series often up to 9.22 µM), actives largely listed as activators; Huh7 NPC1 promoter luciferase reporter, 24 h; AID 485313; further: nearly all actives have a fitted effect of over 60% in size
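Stably transfected Huh7 (NPC1 promoter→luciferase), 1500 cells/well in Opti-MEM + 10% FBS, 2 h settle, then compound 24 h at 37 °C. Luminescence after 10 min with Amplite reagent.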
ELG1 genotox – inducers of genotoxicity in HEK293T ELG1-luciferase cells. HEK293T ELG1-luciferase reporter, luminescence, 16 h. Potency, µM (titrated, usually from 46 µM), actives largely listed as activators. 330,000 compounds, 1.3% hits; further: nearly all actives have a fitted effect of over 60% in size
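Luminescence read-out: rising ELG1-luciferase signal, reflecting elevated ELG1 protein under genetic stress, flags genotoxic compounds. Cells were treated for 16 hr at 37 °C before ONE-Glo detection.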
Rab9 promoter act – activates the Rab9 promoter; Huh7 Rab9 promoter-luciferase reporter, luminescence, 24 h; Potency, µM (doses to about 9.22 µM), most hits filed as activators; 320,000 compounds, 2.8% hits; further: nearly all actives have a fitted effect of over 60% in size
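Quantitative HTS format; Huh7 Rab9-luciferase reporter cells (1500/well) receive compound 2 h post-plating, incubate 24 h at 37 °C, then get luciferase reagent for 10 min before luminescence reading.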
FLuc modulator – counter-screen for miR-21 project: firefly luciferase inhibitors or activators | AID 588342 | Potency, µM (series often up to 57.5 µM), hits mostly inhibitors | P08659 | purified FLuc, Km substrates, luminescence inhibition | 360,000 compounds, 6.9% hits; further: nearly all actives have a fitted effect of over 55% in size
Target sequence (P08659 whole entry, looked up): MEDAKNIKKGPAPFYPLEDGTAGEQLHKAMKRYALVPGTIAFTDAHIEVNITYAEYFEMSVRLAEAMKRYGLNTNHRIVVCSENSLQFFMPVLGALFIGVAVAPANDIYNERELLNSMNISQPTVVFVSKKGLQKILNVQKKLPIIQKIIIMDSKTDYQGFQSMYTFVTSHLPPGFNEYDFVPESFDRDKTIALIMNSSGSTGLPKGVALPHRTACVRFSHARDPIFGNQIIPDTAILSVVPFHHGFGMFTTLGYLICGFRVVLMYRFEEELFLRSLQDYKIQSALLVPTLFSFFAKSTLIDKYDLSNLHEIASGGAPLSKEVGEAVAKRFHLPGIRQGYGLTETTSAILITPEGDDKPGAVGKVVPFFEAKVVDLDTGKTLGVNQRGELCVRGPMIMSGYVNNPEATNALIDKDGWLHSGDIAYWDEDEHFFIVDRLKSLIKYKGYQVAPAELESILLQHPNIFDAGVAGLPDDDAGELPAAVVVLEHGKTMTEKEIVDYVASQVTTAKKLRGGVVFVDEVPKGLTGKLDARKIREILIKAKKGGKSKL
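Biochemical qHTS of compounds, final roughly 60 µM downward over six points, against 10 nM purified firefly luciferase using Km concentrations of substrates (10 uM D-luciferin, 10 uM ATP) in Tris acetate pH 7.5 buffer; luminescence output.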
SMN2 splice enh – increases expression of the SMN2 splice variant; HEK293 SMN2-luciferase splicing reporter, luminescence, 30-36 h; Potency, µM (titrated, usually from 46.1 µM), actives largely listed as activators; 210,000 compounds, 2.8% hits; further: nearly all actives have a fitted effect of over 55% in size
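HEK293 cells carry an SMN2 […]–luciferase reporter in which exon 7 inclusion puts luciferase in frame. Cells were plated 10-12 h before compound addition, then incubated 30-36 h at 37C. ONE-Glo luminescence was read; sodium butyrate at 4.5 mM final served as control.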
Numbers stand for hits; . = inactive; ? = inconclusive; / = not tested or not shown; [ ] = another dose, or the depositor's remark. The call rests on the fitted dose curve; in most records, active means well fitted curve in the direction sought with a large enough effect; inconclusive means small, poorly fitted or top-dose-only effect, or another doubt; inactive means no such curve, though single readings can be large; an effect the other way counts as inactive or inconclusive.

SMILES | Luc counter | NPC1 prom act | ELG1 genotox | Rab9 promoter act | FLuc modulator | SMN2 splice enh
CCn1ccc(C(=O)Nc2ncc(C)s2)n1 | / | 0.794µM | . | 0.794µM | ? | /
CC(=O)COc1ccc2cc(-c3ccccc3)c(=O)oc2c1 | / | 1.12µM | ? | 1µM | ? | /
Oc1ccc(Cl)cc1CNc1ccc(Br)cn1 | . | . | ? | . | 19µM | /
Cn1cccc1C(=O)N/N=C/c1c(Cl)cccc1Cl | / | 2.5µM | 16µM | 2.8µM | 11µM | /
O=C1C2C3C=CC(C2C(=O)N1CN1CCOCC1)C1C2C(=O)N(CN4CCOCC4)C(=O)C2C31 (stereo not given) | .[7.66 µM] | / | / | / | / | .[9.22 µM]
O=C(CSCc1ccco1)c1ccc(Cl)s1 | . | 2.8µM | . | ? | 6.7µM | .
CCN(CC)S(=O)(=O)c1cc(C(=O)NC2CCCCC2)ccc1C | . | 2.8µM | ? | 4µM | 7.6µM | ?
CC1=NN(c2ccccc2)C(=O)/C1=C\c1cn(-c2ccccc2)nc1C | . | . | . | . | ? | .
CCOc1ccc(CNC(=O)CCS(=O)(=O)c2cc3c4c(c2)CCN4C(=O)CC3)cc1 | / | / | / | / | . | /
COc1ccccc1N1CCN(/N=C/c2cccc(Cl)c2)CC1 | / | 3.16µM | 16.4µM | 2.24µM | 12µM | /
CCN(CC)S(=O)(=O)c1ccc2nc(NC(=O)c3cccs3)sc2c1 | . | . | ? | ? | 15.1µM | ?
O=C(Cc1cccs1)NC1CC(=O)N(c2cccc(F)c2)C1 (stereo not given) | / | / | / | / | . | /
Cn1cccc1/C=N/NC(=O)c1cccc(OC(F)(F)C(F)F)c1 | . | . | . | . | 21µM | .
CC1(C)Cc2nc3sc(C(=O)NCCCO)c(N)c3cc2CS1 | . | ? | ? | 3.2µM | 15µM | 14µM
COc1ccc(CNC(=O)c2ccc3c(c2)nc2n3CCCCC2)cc1 | / | / | / | / | 16.9µM | /
CCS(=O)(=O)N1N=C(c2cccs2)CC1c1cc2cc(C)ccc2nc1Cl (stereo not given) | / | . | . | . | 17µM | /
O=C=Nc1ccc(Cl)c(Cl)c1 | / | / | / | / | / | .
C/C(=N\OC(=O)c1ccc(F)cc1)c1sc(-c2ccccc2)nc1C | . | 2µM | ? | 1.6µM | . | 20µM
O=C(NN=C1CCN(Cc2ccccc2)CC1)c1cccc(S(=O)(=O)Nc2ccccc2Cl)c1 | . | . | . | . | . | .[1.84 µM]
CCC(C(=O)N1CCN(c2cc(Cl)ccc2C)CC1)n1nc(C)n2c(cc3occc32)c1=O (stereo not given) | / | / | / | / | . | .
Cc1ccc2c(c1C)NC(=O)C21N2CCCC2C(C(=O)c2ccc3ccccc3c2)C12C(=O)Nc1ccccc12 (stereo not given) | / | . | . | . | 9.5µM | /
Cc1[nH]nc(N)c1N=Nc1ccc(Br)cc1 | . | . | . | . | ? | .
COc1ccccc1NC(=O)CSc1nnc(-c2ccccc2)o1 | . | ? | 18.4µM | ? | . | 14.1µM
O=C(NNc1nc2ccccc2s1)Nc1ccccc1 | . | 3.2µM | ? | ? | ? | 14µM
O=C(Nc1ccc(Cl)cc1)c1ccc2c(=O)n3c(nc2c1)CCCCC3 | / | . | . | . | ? | /
SMILES | Luc counter | NPC1 prom act | ELG1 genotox | Rab9 promoter act | FLuc modulator | SMN2 splice enh
COc1ccc(S(=O)(=O)NCC(c2ccco2)S(=O)(=O)c2cccs2)cc1F (stereo not given) | / | / | / | / | . | /
Cc1nc2cccnc2n1C1CCN(C(=O)Nc2ccccc2C(F)(F)F)CC1 | / | / | / | / | . | /
Cc1ccc(C(=O)/C=C2\NCCNC2=O)cc1 | . | 1.4µM | ? | 0.89µM | 5.4µM | 2.8µM
Cc1nn(C)c2c1c(C(F)(F)F)cc(=O)n2CC(=O)NCc1ccccc1Cl | / | / | / | / | . | /
Cc1ccsc1C(=O)OCc1cc(=O)n2ccsc2n1 | / | 2.5µM | ? | 1.4µM | 11µM | /
COc1cc(C(=O)N/N=C(\c2ccccc2)c2ccccn2)cc(OC)c1OC | . | . | ? | . | . | .
COc1cccc(OCc2cc(C(=O)N3CCN(C(C)=O)CC3)no2)c1 | / | ? | ? | 3.2µM | ? | /
CCc1cccc(Nc2ncnc3onc(-c4ccc(F)cc4)c23)c1 | / | / | / | / | . | /
Cc1ccccc1Nc1nn2c(=O)c3ccccc3nc2s1 | . | 2.5µM | ? | ? | 2.7µM | 16µM
CC(C)C(=O)OCC(=O)NCc1ccccc1Cl | . | ? | . | . | 17µM | .
COc1cccc(C(=O)NNC(=O)c2cccnc2)c1 | / | . | . | . | . | /
Cc1cccnc1NC(=S)NC(=O)c1oc2ccccc2c1C | / | 1.8µM | ? | 3.2µM | 19µM | /
CC(C)c1ccc2[nH]c3nc(SCC(=O)N4CCOCC4)nnc3c2c1 | . | . | . | . | 6.75µM | ?
CCOc1cccc(C(=O)NC(=S)Nc2ccc(N3CCCC3)cc2)c1 | . | . | . | . | . | .
CCc1ccccc1Nc1ncnc2c1cnn2-c1ccc(Cl)cc1 | / | / | / | / | 12µM | /
O=C(Nc1cccc(Cl)c1)c1cc(S(=O)(=O)N2CCCc3ccccc32)ccc1F | / | / | / | / | . | /
COc1ccc(Nc2nc(N)c([N+](=O)[O-])c(NCCO)n2)cc1 | / | . | . | . | ? | /
CCCCn1c(CCNC(=O)c2cccs2)nc2ccccc21 | . | 3.55µM | . | . | .[2.3 µM] | .
C=CCn1c(SCC(=O)c2cc(C)n(CC3CCCO3)c2C)nnc1-c1ccccc1 (stereo not given) | . | . | . | . | ? | .
O=C(C1COc2ccccc2O1)N(Cc1cccnc1)c1nc2ccc(Cl)cc2s1 (stereo not given) | / | / | / | / | . | /
COc1ccc(Nc2nnc(SCC(=O)Nc3ccc4[nH]c(=O)[nH]c4c3)s2)cc1 | / | . | . | . | 2.4µM | /
c1ccc2[nH]c(-c3cscn3)nc2c1 | . | ? | ? | ? | 13µM | 13µM
C/C=C\C=C/C(=O)Nc1cccc(C2=NOC3(C2)C[C@@H](C(N)=O)N(C(=O)CCCCC)C3)c1 (stereo not given in full) | / | . | . | . | 13.5µM | /
COC(=O)c1cc(NC(=O)[C@H](CCS(C)(=O)=O)N2Cc3ccccc3C2=O)cc(C(=O)OC)c1 | / | / | / | / | . | .
O=C(Nc1nc(-c2ccc3c(c2)OCCO3)cs1)C1CCCC1 | . | ? | ? | 2.24µM | 7.57µM | 11.2µM
SMILES | Luc counter | NPC1 prom act | ELG1 genotox | Rab9 promoter act | FLuc modulator | SMN2 splice enh
O=C(NCCc1nc2ccccc2n1Cc1c(F)cccc1Cl)c1ccco1 | / | / | / | / | . | .
CCn1cc(CNC(=O)c2ccc3nc(Cc4ccccc4F)oc3c2)cn1 | / | . | . | . | ? | /
O=C1NC(=S)S/C1=C/c1ccc(OC(=O)c2ccco2)cc1 | / | . | . | ? | 7.57µM | /
NC(=O)c1sc2nc(-c3ccccc3)ccc2c1N | / | 1.8µM | ? | 3.2µM | 2.1µM | /
COC(=O)c1sccc1S(=O)(=O)N(CC(=O)Nc1cccc(C)c1C)c1ccc(C)c(C)c1 | / | / | / | / | . | /
N#C/C(=N\Nc1ccccc1)C(=N)N1CCCCC1 | . | 2µM | 6.5µM | ? | 5.4µM | 11µM
Cc1cc2ncn(/N=C/c3cccnc3)c2cc1C | . | . | . | . | ? | .
COC(=O)c1cccc(NC(=O)c2cc3ccccc3o2)c1 | / | 0.71µM | . | 0.71µM | 2.1µM | /
O=C(O)c1cccc(S(=O)(=O)Nc2ccc(OCc3ccccc3)cc2)c1 | / | . | . | . | . | /

Source: PubChem (National Center for Advancing Translational Sciences (NCATS))
